The record followed here is paper PMC7862700, “An all-to-all approach to the identification of sequence-specific readers for epigenetic DNA modifications on cytosine”.

Holding throughout (assay): DAPPL (digital affinity profiling via proximity ligation, sequencing); 10 mM Tris-HCl pH 7.5, 50 mM NaCl, 1 mM DTT, 4% glycerol, room temperature, 30 min; GST-TFs on glutathione beads, 16-mer random dsDNA library, 0.1% formaldehyde crosslink after washing; high values mean tight binding
Holding throughout (conditions): protein: recombinant; tags: N-terminal GST; dsDNA, one strand shown

Assay [1] addresses T1, ELK1 (Homo sapiens, UniProt P19419 1-428).
T1 sequence: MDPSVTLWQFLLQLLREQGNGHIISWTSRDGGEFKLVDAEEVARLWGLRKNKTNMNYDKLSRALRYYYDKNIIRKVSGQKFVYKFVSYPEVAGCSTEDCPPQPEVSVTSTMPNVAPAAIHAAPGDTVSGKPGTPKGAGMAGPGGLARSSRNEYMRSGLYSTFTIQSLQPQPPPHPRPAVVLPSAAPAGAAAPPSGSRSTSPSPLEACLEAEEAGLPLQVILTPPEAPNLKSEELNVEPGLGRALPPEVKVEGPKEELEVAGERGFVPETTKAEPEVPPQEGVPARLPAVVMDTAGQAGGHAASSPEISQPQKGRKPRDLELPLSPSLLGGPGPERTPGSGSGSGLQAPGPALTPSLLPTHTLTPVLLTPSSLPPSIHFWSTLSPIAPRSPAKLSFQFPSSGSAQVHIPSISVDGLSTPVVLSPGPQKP
Put shortly:
(§1)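 Sequencing on an Illumina NextSeq500 followed washing, crosslinking with 0.1% formaldehyde, proximity ligation (BsaI/T4 ligase, 1 h, 37 °C) and PCR amplification of pools that had been incubated for 30 min at room temperature with 200 nmole of a random double-stranded 16-mer DNA library in Tris/NaCl/DTT/glycerol buffer. Each pool held DNA-barcoded human transcription factors, expressed in yeast as GST fusions and captured on glutathione beads, plus a tag-only sample. Binding signal is a hexamer's read frequency for a factor divided by its frequency in the tag-only sample.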

In assay [2] the target is T2, GABPA (Homo sapiens, UniProt Q06546 1-454).
T2 sequence: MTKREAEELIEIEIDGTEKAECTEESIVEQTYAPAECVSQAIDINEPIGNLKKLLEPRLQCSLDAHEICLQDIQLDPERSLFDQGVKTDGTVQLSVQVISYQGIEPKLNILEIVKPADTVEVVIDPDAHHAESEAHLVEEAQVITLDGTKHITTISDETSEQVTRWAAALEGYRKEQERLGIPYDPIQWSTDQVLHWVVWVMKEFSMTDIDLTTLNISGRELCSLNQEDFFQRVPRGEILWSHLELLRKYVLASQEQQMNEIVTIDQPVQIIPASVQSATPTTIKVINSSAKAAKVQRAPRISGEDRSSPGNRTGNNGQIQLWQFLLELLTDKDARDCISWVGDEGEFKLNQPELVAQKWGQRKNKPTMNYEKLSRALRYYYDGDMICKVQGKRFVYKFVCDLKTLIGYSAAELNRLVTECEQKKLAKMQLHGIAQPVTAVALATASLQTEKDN
In short, it runs like this:
as §1

Assay [3] addresses T3, ERG (Homo sapiens, UniProt P11308 1-479).
T3 sequence: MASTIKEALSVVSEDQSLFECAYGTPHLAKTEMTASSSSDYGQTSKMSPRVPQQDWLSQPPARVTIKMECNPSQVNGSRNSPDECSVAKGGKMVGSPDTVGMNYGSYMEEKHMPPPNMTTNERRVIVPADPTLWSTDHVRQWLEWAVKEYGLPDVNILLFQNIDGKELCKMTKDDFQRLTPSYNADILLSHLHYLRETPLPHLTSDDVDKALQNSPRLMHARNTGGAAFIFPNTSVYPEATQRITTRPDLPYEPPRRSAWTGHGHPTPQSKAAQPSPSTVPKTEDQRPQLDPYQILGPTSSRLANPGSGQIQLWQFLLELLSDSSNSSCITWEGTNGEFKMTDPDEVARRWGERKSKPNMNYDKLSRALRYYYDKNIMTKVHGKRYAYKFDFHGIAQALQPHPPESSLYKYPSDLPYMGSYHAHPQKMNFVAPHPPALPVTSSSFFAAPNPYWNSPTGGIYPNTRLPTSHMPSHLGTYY
In short, it runs like this: as §1

Assay [4] addresses T4, EHF (Homo sapiens, UniProt Q9NZC4 1-300).
T4 sequence: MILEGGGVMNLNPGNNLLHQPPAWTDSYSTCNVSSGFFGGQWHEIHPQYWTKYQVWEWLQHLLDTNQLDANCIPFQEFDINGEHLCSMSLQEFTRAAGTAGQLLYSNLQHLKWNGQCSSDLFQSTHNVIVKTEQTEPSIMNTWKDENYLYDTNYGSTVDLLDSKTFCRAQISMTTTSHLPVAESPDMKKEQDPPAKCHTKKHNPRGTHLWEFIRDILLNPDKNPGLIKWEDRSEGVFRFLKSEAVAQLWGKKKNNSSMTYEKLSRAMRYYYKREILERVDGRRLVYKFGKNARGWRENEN
Put shortly: as §1

The target of assay [5] is SPIB (Homo sapiens, UniProt Q01892 1-262). Put shortly: as §1
In assay [6] the target is ETV5 (Homo sapiens, UniProt P41161 1-510). In short, it runs like this:
as §1

Assay [7] has as its target T5, ELF3 (Homo sapiens, UniProt P78545 1-371).
T5 sequence: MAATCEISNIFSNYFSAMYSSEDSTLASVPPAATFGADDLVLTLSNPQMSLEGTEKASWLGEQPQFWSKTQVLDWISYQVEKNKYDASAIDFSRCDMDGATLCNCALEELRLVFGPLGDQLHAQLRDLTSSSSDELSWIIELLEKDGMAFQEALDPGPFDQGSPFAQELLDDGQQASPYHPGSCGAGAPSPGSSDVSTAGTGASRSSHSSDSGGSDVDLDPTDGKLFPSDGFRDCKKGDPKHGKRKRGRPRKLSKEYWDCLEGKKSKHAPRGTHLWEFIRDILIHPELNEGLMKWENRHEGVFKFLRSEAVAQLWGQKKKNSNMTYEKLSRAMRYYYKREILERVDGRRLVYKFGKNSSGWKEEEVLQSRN
In short, it runs like this:
as §1

For assay [8], the target named is T6, ERF (Homo sapiens, UniProt P50548 1-548).
T6 sequence: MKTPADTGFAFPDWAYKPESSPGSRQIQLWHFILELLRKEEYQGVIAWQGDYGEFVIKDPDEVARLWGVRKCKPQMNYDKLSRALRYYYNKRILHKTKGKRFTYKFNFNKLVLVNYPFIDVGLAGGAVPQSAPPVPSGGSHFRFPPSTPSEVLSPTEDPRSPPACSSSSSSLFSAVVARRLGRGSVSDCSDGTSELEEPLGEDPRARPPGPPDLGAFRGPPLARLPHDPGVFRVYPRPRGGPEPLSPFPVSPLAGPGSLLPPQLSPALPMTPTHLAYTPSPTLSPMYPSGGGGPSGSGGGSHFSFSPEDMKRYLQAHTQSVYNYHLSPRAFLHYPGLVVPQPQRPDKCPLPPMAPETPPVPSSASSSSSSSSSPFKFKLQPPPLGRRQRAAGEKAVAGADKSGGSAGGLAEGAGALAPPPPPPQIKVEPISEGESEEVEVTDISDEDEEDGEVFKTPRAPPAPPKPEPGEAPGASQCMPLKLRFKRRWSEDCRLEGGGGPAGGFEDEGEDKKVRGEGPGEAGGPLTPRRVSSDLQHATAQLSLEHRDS
Put shortly: as §1

Assay [9] has as its target T7, ETV3L (Homo sapiens, UniProt Q6ZN32 1-361).
T7 sequence: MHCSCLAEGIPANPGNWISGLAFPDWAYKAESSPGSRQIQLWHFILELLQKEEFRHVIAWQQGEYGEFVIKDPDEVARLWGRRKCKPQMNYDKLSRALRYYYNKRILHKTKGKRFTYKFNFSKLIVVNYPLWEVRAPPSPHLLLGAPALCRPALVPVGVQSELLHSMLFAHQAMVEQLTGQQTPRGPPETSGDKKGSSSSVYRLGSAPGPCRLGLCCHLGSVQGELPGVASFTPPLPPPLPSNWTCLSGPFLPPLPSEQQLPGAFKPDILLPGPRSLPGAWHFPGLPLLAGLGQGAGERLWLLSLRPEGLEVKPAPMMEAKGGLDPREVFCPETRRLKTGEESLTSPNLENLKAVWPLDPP
In short, it runs like this: as §1

Assay [10] deals with T8, SPDEF (Homo sapiens, UniProt O95238 1-335).
T8 sequence: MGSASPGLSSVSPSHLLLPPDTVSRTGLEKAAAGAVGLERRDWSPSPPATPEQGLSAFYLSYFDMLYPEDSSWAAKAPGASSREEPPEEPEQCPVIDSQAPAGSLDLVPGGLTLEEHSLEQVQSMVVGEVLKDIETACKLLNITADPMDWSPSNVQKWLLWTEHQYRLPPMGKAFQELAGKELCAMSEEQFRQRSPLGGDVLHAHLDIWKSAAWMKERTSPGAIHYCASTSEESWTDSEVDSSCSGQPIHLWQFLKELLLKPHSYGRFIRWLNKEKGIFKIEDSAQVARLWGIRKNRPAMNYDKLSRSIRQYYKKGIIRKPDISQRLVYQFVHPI
In short, it runs like this:
as §1

For assay [11], the target named is T9, ETV7 (Homo sapiens, UniProt Q9Y603 1-341).
T9 sequence: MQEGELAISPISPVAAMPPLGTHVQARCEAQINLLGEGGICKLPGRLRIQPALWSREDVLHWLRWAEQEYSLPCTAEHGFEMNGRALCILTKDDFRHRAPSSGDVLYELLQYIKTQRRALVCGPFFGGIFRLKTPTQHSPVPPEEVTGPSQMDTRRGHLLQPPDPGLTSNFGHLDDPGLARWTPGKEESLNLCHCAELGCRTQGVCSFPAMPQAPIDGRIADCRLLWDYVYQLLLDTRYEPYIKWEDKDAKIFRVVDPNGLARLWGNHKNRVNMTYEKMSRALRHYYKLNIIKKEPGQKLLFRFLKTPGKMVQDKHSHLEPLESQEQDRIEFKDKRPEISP
Put shortly: as §1

Assay [12] concerns the target T10, ETV3 (Homo sapiens, UniProt P41162-2 1-143).
T10 sequence: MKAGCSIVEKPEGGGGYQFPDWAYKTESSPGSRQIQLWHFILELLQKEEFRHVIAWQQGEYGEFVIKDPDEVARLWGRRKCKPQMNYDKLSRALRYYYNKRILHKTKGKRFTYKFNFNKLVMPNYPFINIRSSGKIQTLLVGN
In short, it runs like this: as §1

Assay [13] addresses ETV6 (Homo sapiens, UniProt P41212 1-452). Put shortly: as §1

Chain of SPIB (Q01892 whole entry): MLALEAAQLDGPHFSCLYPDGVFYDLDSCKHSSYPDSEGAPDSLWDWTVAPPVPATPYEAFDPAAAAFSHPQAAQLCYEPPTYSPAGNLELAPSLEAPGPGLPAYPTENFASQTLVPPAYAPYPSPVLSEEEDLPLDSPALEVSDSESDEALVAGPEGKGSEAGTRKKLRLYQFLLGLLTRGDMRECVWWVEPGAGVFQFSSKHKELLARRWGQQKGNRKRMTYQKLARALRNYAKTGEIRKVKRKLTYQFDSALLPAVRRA
Chain of ETV6 (P41212 whole entry): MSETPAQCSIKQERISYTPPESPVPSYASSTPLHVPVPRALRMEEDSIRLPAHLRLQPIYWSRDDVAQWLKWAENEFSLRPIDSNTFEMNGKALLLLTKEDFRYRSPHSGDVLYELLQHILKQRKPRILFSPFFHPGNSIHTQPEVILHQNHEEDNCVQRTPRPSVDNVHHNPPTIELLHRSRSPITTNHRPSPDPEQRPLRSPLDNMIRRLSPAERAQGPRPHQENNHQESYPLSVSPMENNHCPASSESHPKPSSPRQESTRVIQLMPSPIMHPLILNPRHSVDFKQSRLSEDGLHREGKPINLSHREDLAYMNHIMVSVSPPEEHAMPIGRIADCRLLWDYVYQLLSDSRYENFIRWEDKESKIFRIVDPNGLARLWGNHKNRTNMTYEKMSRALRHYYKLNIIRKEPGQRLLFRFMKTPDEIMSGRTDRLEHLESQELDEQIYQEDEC
Chain of ETV5 (P41161 whole entry): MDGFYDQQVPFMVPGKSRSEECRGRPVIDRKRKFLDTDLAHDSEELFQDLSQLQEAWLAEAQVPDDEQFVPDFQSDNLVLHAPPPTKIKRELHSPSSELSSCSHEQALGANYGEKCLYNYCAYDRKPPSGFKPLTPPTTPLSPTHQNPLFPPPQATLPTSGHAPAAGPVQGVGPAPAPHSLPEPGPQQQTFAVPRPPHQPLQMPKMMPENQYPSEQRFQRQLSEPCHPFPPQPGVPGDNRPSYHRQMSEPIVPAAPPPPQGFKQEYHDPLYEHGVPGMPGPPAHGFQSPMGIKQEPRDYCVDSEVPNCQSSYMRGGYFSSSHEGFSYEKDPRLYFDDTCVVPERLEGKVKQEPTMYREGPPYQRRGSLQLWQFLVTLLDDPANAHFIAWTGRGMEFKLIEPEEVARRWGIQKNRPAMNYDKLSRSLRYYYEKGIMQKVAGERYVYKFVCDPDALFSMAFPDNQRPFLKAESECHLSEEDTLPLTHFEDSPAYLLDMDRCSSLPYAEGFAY

Consider GGGAAA, for which the binding signal in assay [1] was 1.05 fold enrichment (6-mer frequency, TF over GST control); in [2], 1.02 fold enrichment (6-mer frequency, TF over GST control); in [3], 1.03 fold enrichment (6-mer frequency, TF over GST control); in assay [4] it was 1.07 fold enrichment (6-mer frequency, TF over GST control); in assay [5], 1.1 fold enrichment (6-mer frequency, TF over GST control); in assay [6] it was 1.05 fold enrichment (6-mer frequency, TF over GST control). In addition, the binding signal in assay [7] is 1.03 fold enrichment (6-mer frequency, TF over GST control); in assay [8], 1.02 fold enrichment (6-mer frequency, TF over GST control); in [9], 1.05 fold enrichment (6-mer frequency, TF over GST control); in assay [10] it was 1.01 fold enrichment (6-mer frequency, TF over GST control); in [11], 1.12 fold enrichment (6-mer frequency, TF over GST control); in assay [12] it was 1.03 fold enrichment (6-mer frequency, TF over GST control). In [13], the binding signal is 1.22 fold enrichment (6-mer frequency, TF over GST control).
